# Laboratory results: PubChem BioAssay (NCATS)
# Results filed as inconclusive are left out. A call without a number means that no potency is given here. Calls of active or inactive are those of the source. Unless noted, the call rests on the fitted dose curve; in most records, active means well fitted inhibition curve with a large enough effect; inconclusive means small, poorly fitted or top-dose-only effect; inactive means flat fitted curve, though single readings scatter.
# Assays:
# [1] = biological target: Glucocorticoid receptor (Homo sapiens) (UniProt P04150); test: GR-EFC Redistribution (AID 451; calls by dose curve; further: potency means the concentration at half of the fitted maximal effect); conditions: CHO-K1 GR-EFC translocation, beta-gal luminescence, 2 h
# Glucocorticoid receptor (Homo sapiens), sequence (P04150 whole entry, looked up, the tested form may be a part): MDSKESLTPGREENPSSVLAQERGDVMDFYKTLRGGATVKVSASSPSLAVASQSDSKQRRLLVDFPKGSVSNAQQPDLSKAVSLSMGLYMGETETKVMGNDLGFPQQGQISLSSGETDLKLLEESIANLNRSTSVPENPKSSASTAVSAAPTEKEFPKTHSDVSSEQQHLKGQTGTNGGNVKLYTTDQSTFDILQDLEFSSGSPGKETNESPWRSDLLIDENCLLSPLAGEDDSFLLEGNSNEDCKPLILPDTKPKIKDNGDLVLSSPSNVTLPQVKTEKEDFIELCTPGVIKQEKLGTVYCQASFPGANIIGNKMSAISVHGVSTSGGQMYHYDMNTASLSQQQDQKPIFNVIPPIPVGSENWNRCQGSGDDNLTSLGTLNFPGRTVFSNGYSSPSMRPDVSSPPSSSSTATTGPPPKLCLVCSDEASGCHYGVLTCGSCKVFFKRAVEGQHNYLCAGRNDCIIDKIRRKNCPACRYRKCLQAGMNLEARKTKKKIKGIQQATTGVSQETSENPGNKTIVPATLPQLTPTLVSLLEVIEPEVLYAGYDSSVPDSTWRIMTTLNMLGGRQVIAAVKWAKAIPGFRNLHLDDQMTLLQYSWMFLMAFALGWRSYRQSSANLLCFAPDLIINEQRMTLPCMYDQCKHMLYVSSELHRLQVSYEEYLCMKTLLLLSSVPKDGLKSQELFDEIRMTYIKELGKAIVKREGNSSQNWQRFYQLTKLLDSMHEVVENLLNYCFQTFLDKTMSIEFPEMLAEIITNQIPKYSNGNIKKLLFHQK
# How it was run: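 CHO-K1 cells expressing nuclear EA and GR-ED fragments of b-gal; compounds titrated up to 46 uM final, 2 h at 37 C. GR nuclear translocation read as complemented b-gal luminescence after 1 h RT detection.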
# [2] = biological target: Mitogen-activated protein kinase 10 (Mus musculus) (UniProt Q61831); test: JNK3 AlphaScreen Assay (AID 530; active means well fitted curve in either direction with a large enough effect, not every such curve was filed as active;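 further: kinase came from lysate of stimulated human HepG2 cells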; further: potency means the concentration at half of the fitted maximal effect;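 on activity change, negative = inhibition: signal reports phosphorylation of biotinylated GST-cJun 1-79 at Ser73 with 10 µM ATP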); conditions: JNK3 lysate, c-Jun phosphorylation; series mostly up to 25.6 µM
# How it was run: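 HepG2 lysate (IL-1b/TNFa pre-activated) + biotin-GST-cJun 1-79 + anti-pSer73 cJun; cpd titration, 15 min RT; ATP 10 uM start; Tris pH 7.6, MgCl2, DTT, vanadate; beads in EDTA buffer; AlphaScreen.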
# [3] = biological target: 3',5'-cyclic-AMP phosphodiesterase 4B (Homo sapiens) (UniProt Q07343); test: qHTS Assay for Inhibitors of PDE-IV (AID 607; active means well fitted activation curve with a large enough effect in the main read-out, with a control signal flat, not every such curve was filed as active); conditions: HEK293 ACTOne CNG channel cells, membrane potential fluorescence; series mostly up to 22.9 µM
# 3',5'-cyclic-AMP phosphodiesterase 4B (Homo sapiens), sequence (Q07343 whole entry, looked up): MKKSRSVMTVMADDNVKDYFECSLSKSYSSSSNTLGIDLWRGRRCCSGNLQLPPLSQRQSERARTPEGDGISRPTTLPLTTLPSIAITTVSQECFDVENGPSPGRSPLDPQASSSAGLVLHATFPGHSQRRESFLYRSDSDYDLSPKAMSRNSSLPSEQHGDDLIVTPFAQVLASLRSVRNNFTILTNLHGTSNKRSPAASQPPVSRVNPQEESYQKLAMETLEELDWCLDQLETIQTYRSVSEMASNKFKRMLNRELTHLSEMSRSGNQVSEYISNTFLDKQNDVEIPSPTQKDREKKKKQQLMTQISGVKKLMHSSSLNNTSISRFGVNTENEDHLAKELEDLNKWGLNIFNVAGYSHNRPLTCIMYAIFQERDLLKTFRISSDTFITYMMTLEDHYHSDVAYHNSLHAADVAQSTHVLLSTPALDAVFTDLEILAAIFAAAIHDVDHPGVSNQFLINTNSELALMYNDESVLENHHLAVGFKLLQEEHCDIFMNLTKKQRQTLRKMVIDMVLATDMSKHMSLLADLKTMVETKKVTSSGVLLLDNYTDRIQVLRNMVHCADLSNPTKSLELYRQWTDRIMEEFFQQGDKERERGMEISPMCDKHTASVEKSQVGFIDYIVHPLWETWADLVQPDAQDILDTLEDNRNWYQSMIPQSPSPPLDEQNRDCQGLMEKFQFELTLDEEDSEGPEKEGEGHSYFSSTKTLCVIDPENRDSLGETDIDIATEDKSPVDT
# How it was run: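 HEK293 ACTOne cells with CNG channel (1000/well), endogenous PDE4; membrane potential dye, compounds up to 22.9 uM final. Fluorescence Ex 535/Em 590; RO 20-1724 (100 uM final) as reference.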
# [4] = qHTS Assay for Lipid Storage Modulators (AID 1519; calls by dose curve); conditions: Drosophila S3 cells, BODIPY lipid droplet/cell ratio, laser cytometry, cells loaded with oleic acid
# How it was run: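 Cells seeded at 5,000 per well were treated with compounds over a concentration series and loaded with oleic acid (400 uM, as added). Lipid droplet fluorescence (488 nm excitation, 500-530 nm channel) was read by laser-scanning cytometry and normalized to 20 uM Triacsin C.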
# [5] = biological target: Ubiquitin carboxyl-terminal hydrolase 1 (Homo sapiens) (UniProt O94782); test: Inhibitors of USP1/UAF1: Pilot qHTS (AID 504865); conditions: purified USP1/UAF1, Ub-rhodamine cleavage fluorescence; series mostly up to 114 µM; further: nearly all actives have a fitted effect of over 35% in size; further: potency means the concentration at half of the fitted maximal effect;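 on activity change, negative = inhibition: rhodamine fluorescence freed from ubiquitin-rhodamine substrate followed over time; top concentration of the series differs between compounds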
# Ubiquitin carboxyl-terminal hydrolase 1 (Homo sapiens), sequence (O94782 whole entry, looked up): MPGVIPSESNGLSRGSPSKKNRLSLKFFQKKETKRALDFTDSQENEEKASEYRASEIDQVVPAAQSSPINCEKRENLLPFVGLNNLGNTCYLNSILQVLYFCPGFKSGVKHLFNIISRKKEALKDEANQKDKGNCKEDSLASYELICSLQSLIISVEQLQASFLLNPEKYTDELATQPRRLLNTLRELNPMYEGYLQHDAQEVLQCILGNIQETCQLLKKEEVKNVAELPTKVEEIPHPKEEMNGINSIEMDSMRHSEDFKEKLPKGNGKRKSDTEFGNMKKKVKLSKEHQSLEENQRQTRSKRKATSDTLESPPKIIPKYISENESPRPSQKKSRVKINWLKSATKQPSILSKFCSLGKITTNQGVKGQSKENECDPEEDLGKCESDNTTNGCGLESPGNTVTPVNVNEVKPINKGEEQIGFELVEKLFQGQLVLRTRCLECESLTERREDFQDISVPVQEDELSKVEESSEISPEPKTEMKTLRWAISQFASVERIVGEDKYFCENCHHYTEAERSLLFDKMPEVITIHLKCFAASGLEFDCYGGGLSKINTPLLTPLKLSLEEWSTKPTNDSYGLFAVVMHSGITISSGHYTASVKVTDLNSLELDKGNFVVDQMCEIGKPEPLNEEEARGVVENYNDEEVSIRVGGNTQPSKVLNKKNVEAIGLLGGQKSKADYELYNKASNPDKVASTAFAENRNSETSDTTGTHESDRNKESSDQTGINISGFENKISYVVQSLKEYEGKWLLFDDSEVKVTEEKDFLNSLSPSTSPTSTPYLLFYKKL
# How it was run: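 Deubiquitinase activity followed as kinetic rhodamine fluorescence release from 150 nM Ub-Rho. 1 nM USP1/UAF1 with compound, after 15 min room-temperature preincubation, in HEPES pH 7.8 buffer containing TCEP, EDTA, BSA and Tween-20.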
# [6] = biological target: Luciferin 4-monooxygenase (Photinus pyralis) (UniProt P08659); test: Biochemical firefly luciferase enzyme assay for NPC (AID 624030);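 further: purified P. pyralis luciferase at 10 nM with luciferin and ATP substrate; nearly all actives have a fitted effect of over 70% in size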; conditions: purified P. pyralis luciferase, luminescence, 5 min; series mostly up to 24.9 µM
# Luciferin 4-monooxygenase (Photinus pyralis), sequence (P08659 whole entry, looked up): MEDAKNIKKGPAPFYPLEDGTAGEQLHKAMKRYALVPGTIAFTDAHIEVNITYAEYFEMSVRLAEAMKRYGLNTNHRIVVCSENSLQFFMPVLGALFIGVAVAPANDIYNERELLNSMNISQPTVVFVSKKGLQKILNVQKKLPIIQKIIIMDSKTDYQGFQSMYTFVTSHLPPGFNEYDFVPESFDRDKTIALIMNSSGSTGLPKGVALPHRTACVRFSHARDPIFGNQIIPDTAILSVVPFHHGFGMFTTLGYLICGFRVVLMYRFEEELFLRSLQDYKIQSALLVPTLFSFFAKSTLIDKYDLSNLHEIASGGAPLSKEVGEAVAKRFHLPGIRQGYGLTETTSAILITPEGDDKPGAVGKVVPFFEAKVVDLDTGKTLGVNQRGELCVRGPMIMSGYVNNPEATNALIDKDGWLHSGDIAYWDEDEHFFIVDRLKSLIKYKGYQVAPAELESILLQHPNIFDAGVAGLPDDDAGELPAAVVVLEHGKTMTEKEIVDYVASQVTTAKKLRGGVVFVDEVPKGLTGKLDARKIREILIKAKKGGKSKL
# How it was run: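 Purified P. pyralis luciferase at 10 nM in 50 mM Tris Acetate (final), luminescence read within 5 minutes of enzyme addition to compounds. Activity normalised to PTC124 versus DMSO; concentration-response curves classed by r2, magnitude and activity.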
# [7] = qHTS profiling for inhibitors of Plasmodium falciparum proliferation (AID 504749); further: potency means the concentration at half of the fitted maximal effect; on all read-outs here: nearly all actives have a fitted effect of over 60% in size; conditions: P. falciparum in erythrocytes, SYBR Green DNA, 72 h; for activity, negative = inhibition: at 12.8 µM (top of the series)
# How it was run: (§1)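 SYBR Green fluorescence (ex 485 nm, em 535 nm) reports parasite DNA after 72 h compound exposure of infected red cells at 0.3% parasitemia, 2.5% hematocrit; signal normalized to 0.29 uM artemisinin and vehicle wells.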
# [8] = system: 3D7; test: as above; conditions: P. falciparum in erythrocytes, SYBR Green DNA, 72 h; series mostly up to 12.8 µM
# How it was run: as §1
# [9] = system: C2A; test: as above; conditions: P. falciparum in erythrocytes, SYBR Green DNA, 72 h; series mostly up to 12.8 µM
# How it was run: as §1
# [10] = system: CP217; test: as above; conditions: P. falciparum in erythrocytes, SYBR Green DNA, 72 h; series mostly up to 12.8 µM
# How it was run: as §1
# [11] = system: CP237; test: as above; conditions: P. falciparum in erythrocytes, SYBR Green DNA, 72 h; series mostly up to 12.8 µM
# How it was run: as §1
# [12] = system: CP238; test: as above; conditions: P. falciparum in erythrocytes, SYBR Green DNA, 72 h; series mostly up to 12.8 µM
# How it was run: as §1
# [13] = system: CP252; test: as above; conditions: P. falciparum in erythrocytes, SYBR Green DNA, 72 h; series mostly up to 12.8 µM
# How it was run: as §1
# [14] = system: CP291; test: as above; conditions: P. falciparum in erythrocytes, SYBR Green DNA, 72 h; series mostly up to 12.8 µM
# How it was run: as §1
# [15] = system: CP297; test: as above; conditions: P. falciparum in erythrocytes, SYBR Green DNA, 72 h; series mostly up to 12.8 µM
# How it was run: as §1
# [16] = system: ECU; test: as above; conditions: P. falciparum in erythrocytes, SYBR Green DNA, 72 h; series mostly up to 12.8 µM
# How it was run: as §1
# [17] = system: HB3; test: as above; conditions: P. falciparum in erythrocytes, SYBR Green DNA, 72 h; series mostly up to 12.8 µM
# How it was run: as §1
# [18] = system: PAD; test: as above; conditions: P. falciparum in erythrocytes, SYBR Green DNA, 72 h; series mostly up to 12.8 µM
# How it was run: as §1
# [19] = system: PC26; test: as above; conditions: P. falciparum in erythrocytes, SYBR Green DNA, 72 h; series mostly up to 12.8 µM
# How it was run: as §1
# [20] = system: SC27B; test: as above; conditions: P. falciparum in erythrocytes, SYBR Green DNA, 72 h; series mostly up to 12.8 µM
# How it was run: as §1
# [21] = measured here: cell count channel max response
# [22] = measured here: lipid channel max response
structure (smiles),measurement,setting,value
C[C@@H](C(=O)O)c1ccc(N2Cc3ccccc3C2=O)cc1,Potency,[1],> 20.6 µM (inactive)
same,Potency,[2],inactive
same,outcome,[3],inactive
same,"activity change, negative = inhibition",[4]; at 25.7 µM (top of the series),-0.476% (inactive)
same,max response,[4]; [21],-8.47%
same,max response,[4]; [22],-10.4%
same,Potency,[5],inactive
CC1(C)[C@@H](OC(=O)CCC(=O)O)CC[C@@]2(C)[C@H]1CC[C@@]1(C)[C@H]2C(=O)C=C2[C@H]3C[C@](C)(C(=O)O)CC[C@]3(C)CC[C@@]21C,Potency,[1],> 20.6 µM (inactive)
same,Potency,[2],inactive
same,outcome,[3],inactive
same,"activity change, negative = inhibition",[4]; at 25.7 µM (top of the series),-0.623% (inactive)
same,max response,[4]; [21],-1.7%
same,max response,[4]; [22],-2.85%
same,Potency,[5],inactive
same,Potency,[6],inactive
same,"activity, negative = inhibition",[7]; parasite line A,-5.96% (inactive)
same,"activity, negative = inhibition",[7]; parasite line B,13.4% (inactive)
same,Potency,[8],inactive
same,Potency,[9],inactive
same,Potency,[10],inactive
same,Potency,[11],inactive
same,Potency,[12],inactive
same,Potency,[13],inactive
same,Potency,[14],inactive
same,Potency,[15],inactive
same,Potency,[16],inactive
same,Potency,[17],inactive
same,Potency,[18],inactive
same,Potency,[19],inactive
same,Potency,[20],inactive
O=C(O)COCCN1CCN([C@@H](c2ccccc2)c2ccc(Cl)cc2)CC1,Potency,[2],inactive
same,outcome,[3],inactive
same,"activity change, negative = inhibition",[4]; at 25.7 µM (top of the series),0.348% (inactive)
same,max response,[4]; [21],-9.07%
same,max response,[4]; [22],-7.35%
same,Potency,[6],inactive
same,"activity, negative = inhibition",[7]; parasite line A,-5.9% (inactive)
same,"activity, negative = inhibition",[7]; parasite line B,11.4% (inactive)
same,Potency,[8],inactive
same,Potency,[9],inactive
same,Potency,[10],inactive
same,Potency,[11],inactive
same,Potency,[12],inactive
same,Potency,[13],inactive
same,Potency,[14],inactive
same,Potency,[15],inactive
same,Potency,[16],inactive
same,Potency,[18],inactive
same,Potency,[19],inactive
same,Potency,[20],inactive
C[C@H](NCCC(c1ccccc1)c1ccccc1)c1ccccc1,Potency,[1],> 20.6 µM (inactive)
same,Potency,[2],inactive
same,"activity change, negative = inhibition",[4]; at 25.7 µM (top of the series),-3.52% (inactive)
same,max response,[4]; [21],-21.2%
same,max response,[4]; [22],-22.3%
same,Potency,[5],inactive
CC[N+]1(C)[C@@H]2CC[C@H]1CC(OC(=O)[C@H]1CC[C@@](C(=O)OC3C[C@H]4CC[C@@H](C3)[N+]4(C)CC)(c3ccccc3)c3ccccc31)C2 (stereo not given in full),Potency,[1],> 20.6 µM (inactive)
same,Potency,[2],inactive
same,outcome,[3],inactive
same,"activity change, negative = inhibition",[4]; at 25.7 µM (top of the series),-4.59% (inactive)
same,max response,[4]; [21],-11.7%
same,max response,[4]; [22],-14.8%
same,Potency,[5],inactive
CCOC(=O)O[C@]1(C(=O)COC(=O)CC)CC[C@@H]2[C@@H]3CCC4=CC(=O)C=C[C@@]4(C)[C@H]3[C@H](O)C[C@]21C,Potency,[2],inactive
same,outcome,[3],inactive
same,"activity change, negative = inhibition",[4]; at 25.7 µM (top of the series),-3.74% (inactive)
same,max response,[4]; [21],-6.91%
same,max response,[4]; [22],-11.8%
same,Potency,[5],inactive
same,Potency,[6],inactive
same,"activity, negative = inhibition",[7]; parasite line A,4.34% (inactive)
same,"activity, negative = inhibition",[7]; parasite line B,0.379% (inactive)
same,Potency,[8],inactive
same,Potency,[9],inactive
same,Potency,[10],inactive
same,Potency,[11],inactive
same,Potency,[12],inactive
same,Potency,[13],inactive
same,Potency,[14],inactive
same,Potency,[15],inactive
same,Potency,[16],inactive
same,Potency,[17],inactive
same,Potency,[18],inactive
same,Potency,[19],inactive
same,Potency,[20],inactive
O=C(O)CCCC[C@H]1SC[C@H]2NC(=O)N[C@@H]21,Potency,[1],> 20.6 µM (inactive)
same,Potency,[2],0.00126 µM (active)
same,outcome,[3],inactive
same,"activity change, negative = inhibition",[4]; at 25.7 µM (top of the series),-3.62% (inactive)
same,max response,[4]; [21],5.29%
same,max response,[4]; [22],0.0876%
same,Potency,[5],inactive
O=C(c1cc(C(F)(F)F)cc(C(F)(F)F)c1)N1CCC[C@@]2(CCN(c3ccccn3)C2)C1,Potency,[1],> 46 µM (inactive)
same,"activity change, negative = inhibition",[4]; at 57.5 µM (top of the series),-14.3% (inactive)
same,max response,[4]; [21],-3.88%
same,max response,[4]; [22],-16.6%
N[C@H](Cc1cc(I)c(Oc2cc(I)c(O)c(I)c2)c(I)c1)C(=O)O,Potency,[1],> 20.6 µM (inactive)
same,Potency,[2],inactive
same,outcome,[3],inactive
same,"activity change, negative = inhibition",[4]; at 25.7 µM (top of the series),1.16% (inactive)
same,max response,[4]; [21],20.1%
same,max response,[4]; [22],21%
same,Potency,[5],inactive
COc1cc(N[C@@H](C)CCCN)c2ncccc2c1,Potency,[2],inactive
same,outcome,[3],inactive
same,"activity change, negative = inhibition",[4]; at 25.7 µM (top of the series),-1.31% (inactive)
same,max response,[4]; [21],-0.938%
same,max response,[4]; [22],-2.77%
same,Potency,[5],3.98 µM (active)
same,Potency,[6],inactive
same,Potency,[7]; parasite line A,1.58 µM (active)
same,Potency,[7]; parasite line B,2.82 µM (active)
same,Potency,[8],1.78 µM (active)
same,Potency,[9],2.82 µM (active)
same,Potency,[10],1.12 µM (active)
same,Potency,[11],2.51 µM (active)
same,Potency,[12],2.24 µM (active)
same,Potency,[13],1.26 µM (active)
same,Potency,[14],1.81 µM (active)
same,Potency,[15],3.61 µM (active)
same,Potency,[16],1 µM (active)
same,Potency,[17],2.24 µM (active)
same,Potency,[18],0.891 µM (active)
same,Potency,[19],2.28 µM (active)
same,Potency,[20],2 µM (active)
CCC(=O)[C@@]1(C)[C@H](C)C[C@@H]2[C@@H]3CCC4=CC(=O)C=C[C@@]4(C)[C@H]3[C@H](O)C[C@]21C,Potency,[1],0.00311 µM (active)
same,Potency,[2],inactive
same,outcome,[3],inactive
same,"activity change, negative = inhibition",[4]; at 25.7 µM (top of the series),-1.25% (inactive)
same,max response,[4]; [21],-14.6%
same,max response,[4]; [22],-19.8%
same,"activity, negative = inhibition",[7]; parasite line A,-6.51% (inactive)
same,"activity, negative = inhibition",[7]; parasite line B,3.51% (inactive)
same,Potency,[9],inactive
same,Potency,[10],inactive
same,Potency,[11],3.55 µM (active)
same,Potency,[12],inactive
same,Potency,[13],inactive
same,Potency,[14],inactive
same,Potency,[15],inactive
same,Potency,[16],inactive
same,Potency,[17],inactive
same,Potency,[18],inactive
same,Potency,[19],inactive
same,Potency,[20],inactive
COc1ccc2c(c1)N(C[C@@H](C)CN(C)C)c1ccccc1S2,Potency,[1],> 20.6 µM (inactive)
same,Potency,[2],inactive
same,outcome,[3],inactive
same,"activity change, negative = inhibition",[4]; at 25.7 µM (top of the series),-4.01% (inactive)
same,max response,[4]; [21],-9.35%
same,max response,[4]; [22],-12.9%
same,Potency,[6],inactive
same,"activity, negative = inhibition",[7]; parasite line A,2.81% (inactive)
same,"activity, negative = inhibition",[7]; parasite line B,-1.87% (inactive)
same,Potency,[8],inactive
same,Potency,[9],inactive
same,Potency,[10],inactive
same,Potency,[12],inactive
same,Potency,[13],inactive
same,Potency,[14],inactive
same,Potency,[15],inactive
same,Potency,[16],inactive
same,Potency,[17],inactive
same,Potency,[18],inactive
same,Potency,[20],inactive
